The nature of experiment [1]: qHTS assay to identify small molecule agonists of the hypoxia (HIF-1) signaling pathway - cell viability counter screen (AID 1224844; calls by dose curve; also: nearly all actives have a fitted effect of over 50% in size; also: potency is read from the fitted curve at half-maximal effect). An outline of the steps: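 HRE-bla ME-180 cells, 2,000/well in 0.5% dialyzed FBS medium, treated 17 h at 37C with compounds. Viability read in the same wells as the bla reporter, by CellTiter-Glo luminescence after 30 min at room temperature.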
In general terms: In qHTS, concentration-response curves come from the screen itself.

Experiment [2] in a line: qHTS assay to identify small molecule agonists of H2AX (AID 1224845; active = well fitted activation curve with a large enough effect in the signal ratio in the repeat runs, not every such curve was filed as active; the % refers to the signal ratio). The method in brief:
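Wild-type CHO-K1 cells, plated overnight, exposed 3hr at 37C to 15 concentrations (0.76% DMSO final). Lysed, then HTRF anti-pH2AX (S139) cryptate and anti-H2AX-d2 antibodies, 24 hr room temperature; 665/620 nm emission read.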

Experiment [3] can be described thus: qHTS assay to identify small molecule agonists of the hypoxia (HIF-1) signaling pathway (AID 1224846; active = well fitted activation curve with a large enough effect in the signal ratio in the repeat runs, not every such curve was filed as active; the % refers to the signal ratio). An outline of the steps: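 HRE-bla ME-180 beta-lactamase reporter cells in medium with 0.5% dialyzed FBS, pre-incubated 5 h then exposed to compounds 17 h at 37C, 5% CO2; reporter induction read with CCF4-AM FRET substrate.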
Experiment [4] is described as follows: qHTS assay to identify small molecule agonists of H2AX - cell viability counter screen (AID 1224847; calls by dose curve; also: top concentration of the series differs between compounds; nearly all actives have a fitted effect of over 30% in size). The method in brief:
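Cytotoxicity counter screen in wild-type CHO-K1 cells: a 3 hr compound treatment at 37C across 15 concentrations, followed by CellTiter-Glo luminescence to gauge viable cells.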

A short description of experiment [5]: qHTS assay to identify small molecule antagonists of the estrogen related receptor (ERR) signaling pathway from Tox21 library (AID 1224848). Also: nearly all actives have a fitted effect of over 50% in size. The method in brief:
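ERR reporter cell line (from NTP) seeded 2,000 cells/well, rested 6 h at 37 C/5% CO2, then pin-dosed with compounds in DMSO. After 18 h at 37 C, ONE-Glo added; luminescence read after 30 min at room temperature.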

A short description of experiment [6]: qHTS RealTime-Glo MT Cell Viability Assay in HepG2 cells - 24 hour (AID 1224867). Also: nearly all actives have a fitted effect of over 50% in size. An outline of the steps: (§1)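 Real-time, nonlytic viability: 600 HepG2 cells/well mixed with NanoLuc enzyme plus prosubstrate; 5 h settle, compound (DMSO) added by pintool; luminescence monitored over 40 h at 37 C.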
Experiment [7] in a line: qHTS RealTime-Glo MT Cell Viability Assay in HEK293 cells - 32 hour (AID 1224868). Also: nearly all actives have a fitted effect of over 50% in size. Also: potency is read from the fitted curve at half-maximal effect. An outline of the steps: (§2)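 Cells + reagent dispensed (600 cells/well, HEK293) → 5 h at 37 C/5% CO2 → 23 nL compound in DMSO pinned → 40 h at 37 C → luminescence read at 0, 8, 16, 24, 32, 40 h.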
Experiment [8] can be described thus: A CellTox Green Cytotoxicity Assay to monitor cytotoxicity in HEK293 cells - 0 hour (AID 1224869). Also: nearly all actives have a fitted effect of over 50% in size. The method in brief:
(§3)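 HEK293 cells, 600/well, were preincubated 5 hours and then exposed to compounds at 37 C for up to 40 hours. A cell-impermeant cyanine dye staining dead-cell DNA was read by fluorescence at 0, 8, 16, 24, 32 and 40 h time points.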

A short description of experiment [9]: qHTS RealTime-Glo MT Cell Viability Assay in HepG2 cells - 40 hour (AID 1224870). Also: nearly all actives have a fitted effect of over 50% in size. The method in brief: (§4)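 HepG2 cells (600/well) mixed with RealTime-Glo MT reagent, settled 5 h at 37 C/5% CO2 before compound addition. Nonlytic NanoLuc luminescence from viable-cell prosubstrate reduction read repeatedly during 40 h treatment at 37 C.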
A short description of experiment [10]: A CellTox Green Cytotoxicity Assay to monitor cytotoxicity in HEK293 cells - 40 hour (AID 1224871). Also: nearly all actives have a fitted effect of over 45% in size. The method in brief: as §3
Experiment [11] can be described thus: qHTS RealTime-Glo MT Cell Viability Assay in HEK293 cells - 16 hour (AID 1224872). An outline of the steps: as §2
The nature of experiment [12]: qHTS RealTime-Glo MT Cell Viability Assay in HepG2 cells - 8 hour (AID 1224873). Also: nearly all actives have a fitted effect of over 55% in size. An outline of the steps: as §4
Experiment [13] in a line: A CellTox Green Cytotoxicity Assay to monitor cytotoxicity in HEK293 cells - 24 hour (AID 1224875). Also: nearly all actives have a fitted effect of over 45% in size. The method in brief: as §3
The nature of experiment [14]: A CellTox Green Cytotoxicity Assay to monitor cytotoxicity in HepG2 cells - 16 hour (AID 1224876). Also: nearly all actives have a fitted effect of over 45% in size. An outline of the steps: (§5)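 HepG2 cells, 600/well, preincubated 5 h with CellTox Green dye, then exposed to Tox21 compounds in DMSO at 37 C for up to 40 h. Dead-cell DNA fluorescence read at the indicated time point.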
A short description of experiment [15]: qHTS RealTime-Glo MT Cell Viability Assay in HepG2 cells - 32 hour (AID 1224877). Also: nearly all actives have a fitted effect of over 55% in size. The method in brief: as §1
The nature of experiment [16]: A CellTox Green Cytotoxicity Assay to monitor cytotoxicity in HepG2 cells - 40 hour (AID 1224879). Also: nearly all actives have a fitted effect of over 40% in size. The method in brief: as §5
A short description of experiment [17]: qHTS RealTime-Glo MT Cell Viability Assay in HEK293 cells - 40 hour (AID 1224874). Also: nearly all actives have a fitted effect of over 50% in size. Also: potency is read from the fitted curve at half-maximal effect. Conditions: RealTime-Glo luminescence; max response: stronger effect = lower value. An outline of the steps: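 600 cells/well were plated with the nonlytic NanoLuc/prosubstrate reagent, pre-incubated 5 h, then given 23 nL of compound in DMSO. Incubation at 37 C for 40 h, with luminescence from viable-cell-reduced substrate read repeatedly from 0 h.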

Experiment [18] is described as follows: A CellTox Green Cytotoxicity Assay to monitor cytotoxicity in HepG2 cells - 24 hour (AID 1224878). Also: nearly all actives have a fitted effect of over 45% in size. The method in brief: as §5
The nature of experiment [19]: qHTS assay to identify small molecule agonists of the estrogen related receptor (ERR) signaling pathway from Tox21 library (AID 1224849; calls by dose curve; also: nearly all actives have a fitted effect of over 15% in size). The conditions noted are these: ERR reporter cell line, ONE-Glo luciferase, 18 h. An outline of the steps:
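ERR reporter cells (NTP line) pre-incubated 6 hours at 37 C, then exposed to compounds for 18 hours at 37 C. ONE-Glo luciferase luminescence was read after 30 minutes at room temperature.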

The structures appear in SMILES notation. Values joined by “and” are separate entries in the source; they are usually repeats but may differ in a detail not shown here. Equal values may be shown once. Results filed as inconclusive are left out. Where a structure was tested more than once in an assay, its records may differ in their call. Active and inactive are the calls of the source. Unless noted, calls follow the shape of the dose curve; as a rule, active = well fitted curve in the direction sought with a large enough effect in the repeat runs; inconclusive = weak or mixed curves; inactive = no such curve, though single readings can be large; an effect the other way counts as inactive or inconclusive.
% is scaled to controls: 0 for no effect and ±100 for the full control effect.

For the molecule `CNC(=O)O/N=C(\SC)C(=O)N(C)C`, the Potency entry in [1], in [2], in [4], in experiment [5], in experiment [7] and in experiment [8] was “inactive” throughout. Further, the Potency entry in [10], in experiment [13], in [14] and in experiment [16] was “inactive” each time. For the same molecule, the outcome in [3], in experiment [6], in experiment [9], in [11], in experiment [12] and in [15] was inactive.

`FC(F)(F)c1ccc(Cl)cc1`: the Potency result in [1], in experiment [2], in [4], in experiment [7], in experiment [8] and in [10] was “inactive” each time. Moreover, the Potency result in experiment [13], in experiment [14], in experiment [18] and in [16] was “inactive” each time. The molecule was classed as inactive in experiment [3], in experiment [6], in experiment [9], in [11], in [12] and in experiment [15]. Moreover, the max response in experiment [17] is 3.01% (inactive) and 8.11% (inactive).

Turning to `COP(=S)(OC)Oc1ccc(SC)c(C)c1`, the Potency entry in [1], in [2], in [4], in experiment [7], in experiment [8] and in experiment [10] was “inactive” each time. Besides, the Potency result in [13], in experiment [14], in [18] and in [16] was “inactive” each time. Further, the result in experiment [3], in [6], in [9], in experiment [11], in experiment [12] and in [15] was inactive. Further, the max response in [17] is -4.14% (inactive) and -8.35% (inactive) and 5.42% (inactive).

In the case of `Cc1ccc(N=C=O)cc1N=C=O`, in [1], the Potency was 24.5 µM (active) and inactive. For the same molecule, the Potency entry in experiment [2], in experiment [4], in [5], in [7], in [8] and in experiment [10] was “inactive” in each case. Further, the Potency entry in experiment [13], in [14] and in experiment [16] was “inactive” throughout. In addition, the molecule was classed as inactive in experiment [3], in experiment [6], in experiment [9], in experiment [11], in [12] and in [15]. For the same molecule, the activity change, positive = activation in experiment [19] (at 92.4 µM (top of the series)) is 1.23% (inactive) and -0.244% (inactive) and 4.95% (inactive).

As to `Nc1cccc(Cl)c1`, the Potency result in experiment [1], in [2], in experiment [4], in experiment [5], in experiment [8] and in experiment [10] was “inactive” throughout. The Potency result in experiment [13], in [14], in [18] and in [16] was “inactive” in each case. In addition, the call in experiment [3], in [6], in [9], in experiment [11], in experiment [12] and in experiment [15] was inactive. The activity change, positive = activation in [19] (at 92.4 µM (top of the series)) is 7.3% (inactive) and -16.4% (inactive). The Potency entry was “inactive and 21.9 µM (active)” in experiment [7]; 21.9 µM (active) in [17]. The max response in experiment [17] was 0.922% (inactive).

As to `CSc1nnc(C(C)(C)C)c(=O)n1N`, the Potency result in experiment [1], in experiment [2], in [4], in [7], in experiment [8] and in experiment [10] was “inactive” in each case. The Potency result in experiment [13], in experiment [14] and in experiment [16] was “inactive” in each case. Moreover, the call in [3], in experiment [6], in [9], in [11], in experiment [12] and in experiment [15] was inactive. Further, in [17], the max response is -23.1% (inactive) and -14.9% (inactive).

Regarding `COC(C)(C)CCCC(C)C/C=C/C(C)=C/C(=O)OC(C)C` (configuration not stated), the Potency entry in experiment [1], in experiment [2], in experiment [4], in [5], in experiment [7] and in experiment [8] was “inactive” in each case. In addition, the Potency entry in experiment [10], in experiment [13], in experiment [14], in experiment [18] and in experiment [16] was “inactive” throughout. The molecule was classed as inactive in [3], in experiment [6], in experiment [9], in experiment [11], in [12] and in [15]. For the same molecule, the values for the activity change, positive = activation in experiment [19] (at 42.5 µM (top of the series)) and in [19] (at 92.4 µM (top of the series)) were 0.0177% (inactive) and -14.1% (inactive), respectively.
